A selection: hits, their analogues and other compounds. The true share with any hit is near 7.9%.
HT1080NT lethal: qHTS for induction of synthetic lethality in tumor cells producing 2HG: qHTS for the HT-1080-NT fibrosarcoma cell line; HT-1080-NT fibrosarcoma viability, CellTiter-Glo ATP luminescence, 48 h; actives 1.6% (n = 360,000); Potency, µM (titrated, usually from 46.1 µM), inactives show top-dose activity, negative = less viability, most hits filed as cytotoxic;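 note: NT is the 2HG producing partner of a matched IDH1 knockdown line; 0% = DMSO-treated cells and -100% = media-only wells without cells; nearly all actives have a fitted effect of over 55% in size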
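A 48-hour cytotoxicity screen used HT-1080-NT cells plated 2 hours before compound delivery. ATP-based CellTiter-Glo luminescence measured viability, normalized to DMSO and no-cell controls.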
KB-V1 MDR tox: qHTS assay for MDR1-selective chemotherapeutics: Primary screen using the drug-selected MDR subline cells KB-V1; actives 3.4% (n = 400,000); KB-V1 MDR cells viability, CellTiter-Glo, 72 h; Potency, µM (titrated, usually from 46.1 µM), usual class: cytotoxic; note: % is set by controls: 0 for no effect and ±100 for the full control effect; nearly all actives have a fitted effect of over 60% in size
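Potencies derive from concentration-effect curves fitted to normalized luminescence (CellTiter-Glo) of KB-V1 cells treated for 72 h at 37 degrees C in phenol-red-free DMEM containing 10% FBS.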
KB-3-1 cytotox: qHTS assay for MDR1-selective chemotherapeutics: Primary screen using the parental adenocarcinoma cell KB-3-1 | KB-3-1 viability, CellTiter-Glo ATP luminescence, 72 h | Potency, µM (doses to about 46.1 µM), hits mostly cytotoxic | actives 1.4% (n = 400,000); note: % is set by controls: 0 for no effect and ±100 for the full control effect; nearly all actives have a fitted effect of over 60% in size
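KB-3-1 cells, DMEM (no phenol red) + 10% FBS; compound by pin transfer, 72 h, 37 °C. Readout: CellTiter-Glo luminescence after 10 min. Data normalized, curve-fitted.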
MCF10A rereplic: A quantitative high throughput screen for small molecules that induce DNA re-replication in MCF 10a normal breast cells; AID 624296, 2012; Potency, µM (titrated, usually from 46.1 µM), for the others: top-dose activity, positive = re-replication, usual class: activators; actives 2.9% (n = 350,000); MCF 10A DNA re-replication, Hoechst nuclear intensity, 48 h; note: % of control where 0% means no effect; nearly all actives have a fitted effect of over 50% in size
SW480 rereplic: A quantitative high throughput screen for small molecules that induce DNA re-replication in SW480 colon adenocarcinoma cells; SW480 DNA re-replication, Hoechst DNA content imaging, 48 h; Potency, µM (titrated, usually from 46.1 µM), inactives show at the highest dose re-replication activation, actives largely listed as activators; actives 1.8% (n = 340,000); AID 624297, 2012; note: % of control where 0% means no effect; nearly all actives have a fitted effect of over 55% in size
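Compounds, transferred as 23 nL by pin tool, were incubated with cells for 48 hr; DNA content per nucleus was then quantified by Hoechst staining and fluorescence plate imaging.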
HT1080 IDH1KD tx: qHTS for induction of synthetic lethality in tumor cells producing 2HG: qHTS for the HT-1080-IDH1KD cell line; HT-1080 IDH1 knockdown viability, ATP luminescence, 48 h; Potency, µM (doses to about 46.1 µM), inactives show top-dose activity, negative = toxicity, most hits filed as cytotoxic; actives 2% (n = 360,000);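 note: 0% = DMSO wells and -100% = cell-free medium wells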
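Using the IDH1-knockdown HT-1080 line run in the same batch and compound series as the NT line, viability after 48 h at 37 °C was determined by CellTiter-Glo luminescence and expressed as % activity.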
An asterisk follows results filed as active; i = inactive; u = inconclusive; x = no result shown; [ ] = dose if it differs, or a comment. Calls come from the whole dose curve; as a rule, active = well fitted curve in the direction sought with a large enough effect; inconclusive = small, poorly fitted or top-dose-only effect, or another doubt; inactive = no such curve, though single readings can be large; an effect the other way counts as inactive or inconclusive. Potency is the fitted concentration of half-maximal effect.

SMILES	HT1080NT lethal	KB-V1 MDR tox	KB-3-1 cytotox	MCF10A rereplic	SW480 rereplic	HT1080 IDH1KD tx
COc1cc(OC)cc(C(=O)N/N=C\c2ccoc2)c1	3.7µM*	i	i	23µM*	5.8µM*	5.8µM*
OC(CNCC1COc2ccccc2O1)COc1ccc(Cl)cc1 (stereo not given)	1%	i	i	25%	0%	0%
N#C/C(=C\c1ccc(Cl)cc1)c1nc(-c2ccco2)cs1	8%	i	i	12%	2%	17%
CC1=CC(C)(C)NC(=S)N1c1ccc(C)cc1	u	i	i	-4%	9%	11µM*
CCSc1nc(NCCN(C)C)c2c3c(sc2n1)COC(C)(CC)C3 (stereo not given)	-22%	u	i	0%	u	-20%
CC1CCC(C(C)C)C(OC(=O)COC(=O)c2ccc(N)cc2)C1 (stereo not given)	-4%	i	i	23µM*	-9%	-10%
COc1ccc(CC(=O)N2N=C(c3ccncc3)CC2(O)C(F)(F)F)cc1 (stereo not given)	15µM*	5.2µM*	i	u	18µM*	9.2µM*
CCOc1ccc(S(=O)(=O)NCCC(=O)N2CCN(Cc3ccccc3)CC2)cc1	4%	u	i	10%	0%	-12%
N#Cc1ccc(-c2ccc(OCC(=O)NCC(=O)Nc3ccc(F)c(F)c3F)cc2)cc1	6%	i	i	24%	-4%	-1%
COc1ccc(CN2C(=NC(=O)C3CC3)SC3CS(=O)(=O)CC32)cc1 (stereo not given)	6%	i	i	8%	-1%	18%
Cc1ccc(Nc2c(-c3ccccc3)nc3cnccn23)cc1	-7%	i	i	23µM*	17%	0%
CCC1C(O)=C(c2ccccn2)C(=N)N1c1ccccc1 (stereo not given)	0%	i	i	13µM*	18µM*	0%
CN(Cc1ccc(F)cc1)Cc1nc(-c2cnccn2)no1	20%	i	i	-4%	13µM*	13%
CC(C)n1cc(CN2CCC(C(=O)Nc3cccc(-c4cccc(Cl)c4)c3)CC2)cn1	18µM*	u	u	18µM*	3.3µM*	u
CNC(=O)c1cc(Oc2ccc(NC(=O)Nc3ccc(Cl)c(C(F)(F)F)c3)cc2)ccn1	u	u	u	16µM*	u	u
Cc1ccc(-c2n[nH]c(=S)n2Cc2ccccc2)cc1	u	u	i	13%	u	u
O=C1NC(Cc2ccc(O)cc2)c2nc3cc(F)c(F)cc3c(=O)n2-c2ncccc21 (stereo not given)	u	i	i	x	x	21µM*
Clc1ccc(C(Cn2ccnc2)OCc2c(Cl)cccc2Cl)c(Cl)c1 (stereo not given)	16µM*	u	i	4.6µM*	u	u
CCCCCCCCCCCCCCCC(=O)Nc1ccn(C2OC(CO)C(O)C2O)c(=O)n1 (stereo not given)	-4%	i	u	-6%	2.6µM*	u
CC(=O)Nc1ccc(Nc2nc3ccccc3nc2NS(=O)(=O)c2ccc(Cl)c([N+](=O)[O-])c2)cc1	-1%	i	i	u	3%	7%
CC(=O)Nc1ccc(-c2ccnc3c2CC(C(=O)Nc2cccc(C(F)(F)F)c2)O3)cc1 (stereo not given)	u	23µM*	u	x	x	16µM*
CCn1c(SCC(N)=O)nc2cc(S(=O)(=O)N3CCOCC3)ccc21	20%	i	i	-2%	1%	7%
CCCc1cc(NCCN(C)C)n2c(nc3ccccc32)c1C#N	2%	i	i	18%	2%	5%
CCOC(=O)c1c(C)n(-c2ccc(C)cc2)c2c(C(C(C)=O)C(=O)O)c(Br)c(O)c(O)c12 (stereo not given)	u	i	i	30%	u	-19%
C=CCN1[C@H](COCc2ccccc2)C=CS1(=O)=O	16%	i	i	x	x	13%
SMILES	HT1080NT lethal	KB-V1 MDR tox	KB-3-1 cytotox	MCF10A rereplic	SW480 rereplic	HT1080 IDH1KD tx
CCOC(=O)c1c(C)c(C(=O)NC2CCCCCC2)c(C)n1C	25%	8.2µM*	i	20%	3%	1%
O=C(N/N=C/c1cccc(O)c1)c1ccc(COc2ccccc2Br)cc1	-14%	i	i	23µM*	9%	-21%
C=CC[C@H](CC(=O)N(CCO)Cc1ccccc1)C(=O)N[C@H](COC(=O)[C@@H](CC=C)Cc1ccc(F)cc1)C(C)(C)C	-30%	i	i	u	1%	u
CC1(C)N=C(N)N=C(N)N1c1ccc(OCC(=O)N2CCOCC2)c(Cl)c1	0.52µM*	i	u	x	x	0.13µM*
COc1ccc(OC)c(CN2CCC(Cc3ccccc3)CC2)c1	u	i	i	22%	5%	-11%
Cc1cc(C)c2cc(C#N)c(N3CCCN(C(=O)c4cnccn4)CC3)nc2c1	2%	u	i	21µM*	2%	1%
COc1ccc(OC)c(-c2csc(N(Cc3ccco3)C(=O)c3ccco3)n2)c1	-4%	i	i	u	1%	u
FC(F)(F)c1nnc(-c2ccccc2)nc1N1CCCC1	1%	i	i	-3%	-3%	0%
OCCCn1c(C2CCCN2c2nc(-c3ccc(F)cc3)cs2)nc2cc(C(F)(F)F)ccc21 (stereo not given)	-10%	i	i	u	11%	-14%
CCOC(=O)C1=C(C)NC(C)=C(C(=O)OCC)C1c1cccs1	-12%	u	i	-3%	-2%	-13%
Cc1ccc(Oc2ccc(S(=O)(=O)NCC(C)(C)N3CCOCC3)cc2)cc1	-19%	12µM*	u	21µM*	-11%	-11%
CNc1cc(CS(=O)c2ccccc2)nc(-c2ccccc2)n1 (stereo not given)	17%	i	i	6%	-1%	14%
COc1ccc(NC(=O)C23CCC(C)(C(=O)O2)C3(C)C)cc1 (stereo not given)	4%	i	i	0.52µM*	5.2µM*	2%
Cc1cccc2c1Sc1ccccc1CC2=O	1%	i	i	-2%	0%	0%
CCOC(=O)c1c(NC(=O)CN2C(=O)c3ccccc3C2=O)sc(Cc2ccc3c(c2)OCO3)c1C	19%	i	i	12%	-1%	3%
CN(C)C(=O)NC(Nc1cccc([N+](=O)[O-])c1)C(Cl)(Cl)Cl (stereo not given)	0%	i	i	-4%	-13%	-1%
